Structures are written as SMILES. For some assays here: Measured potencies and affinities stand elsewhere.

What all share (parameters): scale not given: direction of the effect not stated beside the values
The target of assay [1] is Protein translocase subunit SecA (Escherichia coli (strain K12)) (UniProt P10408). As to the kind of experiment: Assay to Identify E. coli SecA ATPase Inhibitors. Type of assay: functional. Particulars: 30 µM.
Assay [2] concerns the target T1, Ubiquitin-activating enzyme e1, putative (Leishmania donovani (strain BPK282A1)) (UniProt E9BSI1).
T1 sequence (whole entry): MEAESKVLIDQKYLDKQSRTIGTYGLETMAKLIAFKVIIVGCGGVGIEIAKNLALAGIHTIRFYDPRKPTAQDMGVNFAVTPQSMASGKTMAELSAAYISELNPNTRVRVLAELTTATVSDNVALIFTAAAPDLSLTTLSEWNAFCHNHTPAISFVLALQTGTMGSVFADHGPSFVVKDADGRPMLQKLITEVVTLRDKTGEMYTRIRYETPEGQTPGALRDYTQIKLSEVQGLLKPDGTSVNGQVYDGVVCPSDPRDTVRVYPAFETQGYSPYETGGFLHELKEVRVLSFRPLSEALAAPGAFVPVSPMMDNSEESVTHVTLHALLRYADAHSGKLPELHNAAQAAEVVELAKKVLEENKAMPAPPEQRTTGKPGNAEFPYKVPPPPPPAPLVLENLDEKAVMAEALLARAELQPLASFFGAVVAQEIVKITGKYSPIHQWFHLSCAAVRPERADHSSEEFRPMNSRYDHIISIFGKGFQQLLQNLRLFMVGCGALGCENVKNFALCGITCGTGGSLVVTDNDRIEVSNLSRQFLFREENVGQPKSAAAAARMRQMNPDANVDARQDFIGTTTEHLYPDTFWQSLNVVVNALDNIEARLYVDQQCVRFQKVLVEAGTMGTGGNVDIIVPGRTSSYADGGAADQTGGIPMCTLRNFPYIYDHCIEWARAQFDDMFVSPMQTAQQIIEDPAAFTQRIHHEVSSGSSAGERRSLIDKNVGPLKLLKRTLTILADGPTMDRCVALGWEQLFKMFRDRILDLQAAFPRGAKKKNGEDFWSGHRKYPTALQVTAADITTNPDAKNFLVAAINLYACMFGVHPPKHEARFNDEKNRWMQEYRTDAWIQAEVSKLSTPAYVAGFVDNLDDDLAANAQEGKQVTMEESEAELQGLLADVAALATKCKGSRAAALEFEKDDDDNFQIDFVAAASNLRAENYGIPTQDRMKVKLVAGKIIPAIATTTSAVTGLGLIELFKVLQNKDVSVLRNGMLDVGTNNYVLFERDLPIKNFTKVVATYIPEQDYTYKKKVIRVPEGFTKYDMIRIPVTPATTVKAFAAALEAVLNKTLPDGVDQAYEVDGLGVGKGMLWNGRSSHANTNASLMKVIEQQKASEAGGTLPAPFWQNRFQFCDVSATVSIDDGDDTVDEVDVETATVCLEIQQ
As to the kind of experiment: Leishmania donovani Ubiquitin Activating Enzyme (LdE1). The format is functional. Conditions: 30 µM.

Assay [3] addresses AMP-activated protein kinase, AMPK (Homo sapiens) (UniProt P54646+O43741+P54619+Q9UGJ0+Q9Y478+Q13131+Q9UGI9). Put plainly: AMP-dependent Kinase enzyme assay. An in vitro enzyme assay that detects ADP turnover that is directly proportional to AMPK activity. This uses naive AMPK that is activated during the assay with MK-8722. Type of assay: functional. Conditions: 30 µM.
Assay [4] concerns the target Sialic acid-binding Ig-like lectin 9 (Homo sapiens) (UniProt Q9Y336). As to the kind of experiment: Hs-Siglec9 ALPHAscreen SOP 20170721. Conditions: 10 µM.
A further assay relates to Trypanosoma cruzi. As to the kind of experiment: Trypanosoma cruzi phosphomannomutase and mannose-1-phosphate guanylyltransferase assay. The format is functional. Particulars: 10 µM.
Assay [5] concerns the target T2, Arginase-2, mitochondrial (Homo sapiens) (UniProt P78540).
T2 sequence (whole entry): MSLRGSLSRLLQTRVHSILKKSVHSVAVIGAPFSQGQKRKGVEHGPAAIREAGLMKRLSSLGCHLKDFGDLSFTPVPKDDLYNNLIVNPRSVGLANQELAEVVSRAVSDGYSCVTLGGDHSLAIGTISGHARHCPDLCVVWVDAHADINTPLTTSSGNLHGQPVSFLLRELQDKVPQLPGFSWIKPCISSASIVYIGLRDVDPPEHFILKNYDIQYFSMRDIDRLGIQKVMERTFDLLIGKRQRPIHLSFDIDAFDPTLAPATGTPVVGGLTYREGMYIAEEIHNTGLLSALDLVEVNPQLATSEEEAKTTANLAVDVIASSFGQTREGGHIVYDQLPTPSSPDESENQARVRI
As to the kind of experiment: in vitro enzyme assay to detect the production of urea directly proportional to the activity of Arginase II. Note: in the data most compounds retested in dose-response had high values. The format is functional. Particulars: 33.3 µM.

For assay [6], the target named is T3, Proteasome subunit beta (Trypanosoma cruzi) (UniProt O96673).
T3 sequence (whole entry): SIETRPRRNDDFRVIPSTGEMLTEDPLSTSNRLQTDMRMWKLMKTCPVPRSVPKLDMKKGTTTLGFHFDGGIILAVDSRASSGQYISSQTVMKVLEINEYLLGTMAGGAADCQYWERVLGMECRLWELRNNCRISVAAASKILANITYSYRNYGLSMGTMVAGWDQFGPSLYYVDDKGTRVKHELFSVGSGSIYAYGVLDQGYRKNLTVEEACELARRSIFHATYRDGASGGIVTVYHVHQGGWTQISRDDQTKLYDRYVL
Put plainly: Trypanosoma cruzi proteasome chymotrypsin-like activity (TcProtChymo) assay. Note: in the data most compounds retested in dose-response had high values. Conditions: 9.37 µM. The format is functional.

For another assay, the species on record is Homo sapiens. Put plainly: To identify inhibition of the IFN signalling (Jak-Stat) pathway via expression of an eGFP reporter gene under the control of an IFN-stimulated response element (ISRE) containing MxA promoter. The format is functional. Conditions: 30 µM. For orientation: A reporter such as luciferase makes a cellular process visible.
For assay [7], the target named is T4, Tyrosyl-tRNA synthetase, putative (Trypanosoma cruzi (strain CL Brener)) (UniProt Q4DSP6).
T4 sequence (whole entry): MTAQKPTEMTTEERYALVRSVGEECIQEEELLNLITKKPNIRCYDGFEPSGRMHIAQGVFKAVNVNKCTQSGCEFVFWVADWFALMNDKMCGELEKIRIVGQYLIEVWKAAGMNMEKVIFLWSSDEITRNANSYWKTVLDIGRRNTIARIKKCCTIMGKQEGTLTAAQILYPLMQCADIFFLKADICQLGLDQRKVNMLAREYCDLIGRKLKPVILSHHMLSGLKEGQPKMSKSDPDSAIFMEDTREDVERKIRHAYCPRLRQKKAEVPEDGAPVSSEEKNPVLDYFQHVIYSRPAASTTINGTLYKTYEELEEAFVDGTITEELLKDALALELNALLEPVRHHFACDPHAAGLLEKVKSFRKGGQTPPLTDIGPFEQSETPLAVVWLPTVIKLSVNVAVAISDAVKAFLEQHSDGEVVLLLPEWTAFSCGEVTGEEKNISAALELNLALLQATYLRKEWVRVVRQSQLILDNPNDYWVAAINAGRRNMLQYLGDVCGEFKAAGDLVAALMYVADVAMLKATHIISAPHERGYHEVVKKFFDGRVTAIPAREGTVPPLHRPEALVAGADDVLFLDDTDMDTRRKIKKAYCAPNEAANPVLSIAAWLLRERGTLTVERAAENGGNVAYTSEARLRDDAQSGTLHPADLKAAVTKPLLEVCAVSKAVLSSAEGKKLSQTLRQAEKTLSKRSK
As to the kind of experiment: Trypanosoma cruzi tyrosyl tRNA synthetase (TcYRS) _High Tyrosine SOP. Note: in the data most compounds retested in dose-response had high values. Particulars: 30 µM. Type of assay: functional.

Assay [8] deals with T4, Tyrosyl-tRNA synthetase, putative (Trypanosoma cruzi (strain CL Brener)). Put plainly: Trypanosoma cruzi tyrosyl tRNA synthetase (TcYRS) SOP. Type of assay: functional. Particulars: 30 µM.
Assay [9] addresses Chromo domain-containing protein 1 (Saccharomyces cerevisiae (strain ATCC 204508 / S288c) (Baker's yeast)) (UniProt P32657). Put plainly: ScCHD-1 Enzyme Inhibition Assay. Note: in the data most compounds retested in dose-response had high values. Type of assay: functional. Particulars: 30 µM.

Chain of Protein translocase subunit SecA (Escherichia coli (strain K12)) (P10408 whole entry): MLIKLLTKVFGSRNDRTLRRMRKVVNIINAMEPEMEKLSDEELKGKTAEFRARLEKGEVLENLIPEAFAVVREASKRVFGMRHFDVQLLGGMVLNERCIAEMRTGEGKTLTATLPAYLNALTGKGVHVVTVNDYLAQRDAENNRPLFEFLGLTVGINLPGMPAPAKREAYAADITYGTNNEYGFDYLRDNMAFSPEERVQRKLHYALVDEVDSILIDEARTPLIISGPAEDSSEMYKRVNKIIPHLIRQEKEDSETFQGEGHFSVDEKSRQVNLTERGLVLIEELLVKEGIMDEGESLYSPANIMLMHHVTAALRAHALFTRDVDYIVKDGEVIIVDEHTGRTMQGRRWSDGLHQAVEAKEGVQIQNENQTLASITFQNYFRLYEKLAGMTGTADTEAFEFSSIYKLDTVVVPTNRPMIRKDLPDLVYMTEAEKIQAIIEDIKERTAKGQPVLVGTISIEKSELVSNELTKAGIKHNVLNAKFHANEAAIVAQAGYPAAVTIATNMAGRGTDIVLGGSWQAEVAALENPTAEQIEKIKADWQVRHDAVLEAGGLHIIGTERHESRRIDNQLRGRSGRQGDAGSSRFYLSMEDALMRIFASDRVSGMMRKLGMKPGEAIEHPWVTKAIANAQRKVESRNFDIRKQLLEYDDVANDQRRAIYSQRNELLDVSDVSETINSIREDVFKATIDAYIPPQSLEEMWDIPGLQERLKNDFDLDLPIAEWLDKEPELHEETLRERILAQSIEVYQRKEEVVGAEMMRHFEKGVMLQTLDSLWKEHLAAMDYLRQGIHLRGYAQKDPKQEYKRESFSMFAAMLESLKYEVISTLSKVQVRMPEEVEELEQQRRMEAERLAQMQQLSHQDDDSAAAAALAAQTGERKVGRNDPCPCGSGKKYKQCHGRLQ
Chain of Chromo domain-containing protein 1 (Saccharomyces cerevisiae (strain ATCC 204508 / S288c) (Baker's yeast)) (P32657 whole entry, the tested form may be a part): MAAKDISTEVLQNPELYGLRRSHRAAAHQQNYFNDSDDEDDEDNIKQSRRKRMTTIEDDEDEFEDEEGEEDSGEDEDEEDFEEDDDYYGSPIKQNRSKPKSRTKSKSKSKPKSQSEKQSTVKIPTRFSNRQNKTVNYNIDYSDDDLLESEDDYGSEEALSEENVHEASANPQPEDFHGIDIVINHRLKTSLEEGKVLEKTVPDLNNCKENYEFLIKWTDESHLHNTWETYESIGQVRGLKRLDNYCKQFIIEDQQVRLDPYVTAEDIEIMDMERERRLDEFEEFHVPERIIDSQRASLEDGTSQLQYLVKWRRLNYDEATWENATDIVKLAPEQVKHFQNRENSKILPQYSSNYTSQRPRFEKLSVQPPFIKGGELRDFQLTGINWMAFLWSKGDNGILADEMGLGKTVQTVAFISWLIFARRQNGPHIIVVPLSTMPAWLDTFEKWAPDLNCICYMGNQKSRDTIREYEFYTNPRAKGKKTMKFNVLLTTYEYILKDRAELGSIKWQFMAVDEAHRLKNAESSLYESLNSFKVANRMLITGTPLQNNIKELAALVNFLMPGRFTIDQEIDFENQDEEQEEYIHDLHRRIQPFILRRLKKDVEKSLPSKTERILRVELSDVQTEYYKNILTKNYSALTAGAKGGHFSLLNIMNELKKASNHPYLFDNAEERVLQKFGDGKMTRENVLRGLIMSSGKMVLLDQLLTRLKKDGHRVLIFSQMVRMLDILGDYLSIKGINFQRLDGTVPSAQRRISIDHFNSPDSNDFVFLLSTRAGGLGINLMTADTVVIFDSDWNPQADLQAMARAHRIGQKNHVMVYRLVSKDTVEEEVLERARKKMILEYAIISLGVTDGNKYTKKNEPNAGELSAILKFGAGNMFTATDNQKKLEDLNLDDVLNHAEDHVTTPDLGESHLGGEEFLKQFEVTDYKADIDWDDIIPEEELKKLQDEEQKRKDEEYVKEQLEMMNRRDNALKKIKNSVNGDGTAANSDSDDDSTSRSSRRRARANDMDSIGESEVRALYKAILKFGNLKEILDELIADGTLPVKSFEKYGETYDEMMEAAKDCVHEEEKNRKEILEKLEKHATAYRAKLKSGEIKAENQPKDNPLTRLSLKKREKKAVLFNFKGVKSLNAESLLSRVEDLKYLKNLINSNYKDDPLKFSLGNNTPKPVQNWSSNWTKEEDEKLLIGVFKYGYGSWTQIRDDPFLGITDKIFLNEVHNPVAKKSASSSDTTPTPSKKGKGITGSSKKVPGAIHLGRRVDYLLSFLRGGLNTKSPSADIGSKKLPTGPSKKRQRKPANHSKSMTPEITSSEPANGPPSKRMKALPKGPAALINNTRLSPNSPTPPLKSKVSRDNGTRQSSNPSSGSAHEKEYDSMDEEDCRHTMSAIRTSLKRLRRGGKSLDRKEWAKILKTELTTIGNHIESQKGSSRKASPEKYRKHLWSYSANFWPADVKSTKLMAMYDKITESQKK
Chain of Sialic acid-binding Ig-like lectin 9 (Homo sapiens) (Q9Y336 whole entry): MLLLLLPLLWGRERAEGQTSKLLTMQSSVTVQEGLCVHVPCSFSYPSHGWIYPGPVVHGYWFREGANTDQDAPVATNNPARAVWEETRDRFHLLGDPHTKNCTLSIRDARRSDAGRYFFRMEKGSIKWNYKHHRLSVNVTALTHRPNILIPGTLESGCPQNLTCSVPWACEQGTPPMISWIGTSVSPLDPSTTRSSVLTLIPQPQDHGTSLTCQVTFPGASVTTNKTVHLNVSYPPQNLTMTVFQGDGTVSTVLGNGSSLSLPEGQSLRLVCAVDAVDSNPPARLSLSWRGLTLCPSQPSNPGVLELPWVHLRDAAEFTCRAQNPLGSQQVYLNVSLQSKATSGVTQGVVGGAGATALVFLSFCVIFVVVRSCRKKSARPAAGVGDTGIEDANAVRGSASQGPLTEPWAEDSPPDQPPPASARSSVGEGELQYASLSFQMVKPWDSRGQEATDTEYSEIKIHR

Consider `O=C(N1CCCC1)N1CCO[C@H]2[C@@H](Oc3ccccn3)CC[C@@H]21`, for which the Percent Effect in assay [1] is 0.00913%; in assay [2], 2.67%; in [3], 13.9%; in [4], -0.922%; in the assay on Trypanosoma cruzi, -4.92%; in assay [5], 4.43%. Moreover, the Percent Effect in [6] was -1.85%; in the assay filed under Homo sapiens, 12.7%; in [7], 4.25%; in assay [8] it was 3.85%; in assay [9], 1.67%.
Consider `CCCc1n[nH]c(C2CN(CCCS(C)(=O)=O)CCO2)n1` (stereo not given), for which the Percent Effect is -5.31% in assay [1]; 11.4% in assay [2]; 0.105% in assay [3]; -1.3% in assay [4]; 1.13% in the assay with Trypanosoma cruzi; 2.37% in assay [5]. The Percent Effect in assay [6] is 14.1%; in the assay listed under Homo sapiens it was 1.09%; in assay [7], 5.21%; in assay [8], 10.1%; in assay [9] it was -22.8%.
Take `COCCN1CCC(Cc2cncc(-c3ccc(C(=O)O)cc3)n2)C1` (stereo not given): the Percent Effect was -5.18% in [1]; 1.35% in [2]; 42.5% in [3]; -3.43% in assay [4]; -3.75% in the assay with Trypanosoma cruzi; -2.55% in assay [5]. Further, the Percent Effect in assay [6] is 3.43%; in the assay listed under Homo sapiens, 12.6%; in assay [7] it was 1.07%; in assay [8] it was 1.3%; in assay [9], -3.54%.
Turning to `CC(NC(=O)c1ccc2c(c1)OCC(=O)N2)c1ccccc1F` (stereo not given), the Percent Effect in assay [1] was -5.46%; in [2], 18.4%; in assay [3], 22%; in assay [4], 2%; in the assay on Trypanosoma cruzi, 1.03%; in [5], -0.719%. Further, the Percent Effect is 9.39% in assay [6]; -9.89% in the assay listed under Homo sapiens; 10.3% in assay [7]; 18.5% in assay [8]; -4.32% in assay [9].
Regarding `Cc1ccc(CN2CCC[C@]3(C(=O)O)CN(c4ncccn4)C[C@@H]3C2)o1`, the Percent Effect in [1] was -3.35%; in assay [2], 5.33%; in assay [3] it was -3.88%; in assay [4], 3.31%; in the assay on Trypanosoma cruzi it was 0.579%; in assay [5] it was -39.6%. In addition, the Percent Effect in [6] is 3.59%; in the assay filed under Homo sapiens, -0.723%; in assay [7] it was 5.21%; in assay [8], -15%; in [9], -7.67%.
For the molecule `COCC(=O)N1CCN(C(=O)c2scnc2C)CC1`, the Percent Effect is -4.41% in [1]; 7.89% in [2]; 1.74% in assay [3]; 5.01% in assay [4]; 2.82% in the assay on Trypanosoma cruzi; -4.73% in assay [5]. For the same molecule, the Percent Effect in assay [6] is 12.4%; in the assay listed under Homo sapiens it was 19.8%; in assay [7], 1.06%; in assay [8], 10.4%; in [9], 0.643%.
In the case of `Cn1cc(C(=O)NCc2cn3c(n2)CN(CC2CCOCC2)CC3)cn1`, the Percent Effect in [1] was -2.09%; in assay [2] it was 5.41%; in [3], 26.2%; in [4] it was -3.62%; with Trypanosoma cruzi, -1.95%; in assay [5] it was 1.67%. For the same molecule, the Percent Effect is 11.9% in [6]; 20.1% in the assay filed under Homo sapiens; 7.92% in assay [7]; 15.8% in [8]; -0.801% in assay [9].
For the molecule `OC(COc1ccccc1)CN1CCC(c2ccn[nH]2)CC1` (stereo not given), the Percent Effect was -2.35% in assay [1]; 15.2% in [2]; -5.68% in assay [3]; 0.333% in [4]; -4.82% with Trypanosoma cruzi; 3.04% in assay [5]. The Percent Effect in assay [6] is 2.05%; in the assay listed under Homo sapiens it was -21.8%; in [7] it was 2.46%; in [8], 13.9%; in assay [9] it was -2.28%.
Turning to `O=C(c1ccc[nH]1)N1CCn2cc(Cn3cncn3)nc2C1`, the Percent Effect in assay [1] was -0.971%; in assay [2], 2.67%; in assay [3], 2.39%; in assay [4], -2.2%; with Trypanosoma cruzi, -3.94%; in assay [5], 3.03%. Besides, the Percent Effect in assay [6] is 11.2%; in the assay listed under Homo sapiens, 13.4%; in assay [7], 3.19%; in [8] it was -1.28%; in assay [9] it was -3.1%.
Consider `CCCc1noc(CCC(=O)NC(C)c2nnc3n2CCCCC3)n1` (stereo not given), for which the Percent Effect in [1] is -0.578%; in assay [2], 8.11%; in [3] it was -6.02%; in assay [4], 5.58%; in the assay on Trypanosoma cruzi, -2.64%; in assay [5], 5.21%. The Percent Effect was 19.5% in [6]; 3.01% in the assay filed under Homo sapiens; 3.23% in assay [7]; 8.64% in assay [8]; -5.75% in [9].

For the origin of these results see ChEMBL document CHEMBL3988442, “University of Dundee, Small-Polar-MMV Screening Library” (2021).
